PubChem BioAssay AID1159580 (chemical genetic matrix, 2015)
Screen size: about 5,500 compounds; about 2,000 (36%) were called active. Not shown: some 18% with an inconclusive outcome. Rule as the data show it: active = normalized growth mostly below about 0.91 (no sharp cut-off); inconclusive = no clear call, values can overlap the other calls; inactive = mostly above about 0.92. Some of the results follow.

Experiment: chemical genetic growth profiling, strain panel (AID 1159580);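 also: tested at 20 µM; growth read once vehicle control cultures reached saturation at 30 °C; 1 = growth at the plate median or of vehicle wells; lower values mean less growth of the strain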
Settings: growth OD
[1] = S. cerevisiae deletion strains, locus YAL013W, strain DEP1, hits give low values
[2] = S. cerevisiae deletion strains, locus YBR229C, strain ROT2, hits give low values
[3] = S. cerevisiae deletion strains, locus YDL101C, strain DUN1, hits give low values
[4] = S. cerevisiae deletion strains, locus YDR150W, strain NUM1, hits give low values
[5] = S. cerevisiae deletion strains, locus YEL061C, strain CIN8, hits give low values
[6] = S. cerevisiae deletion strains, locus YGR078C, strain PAC10, hits give low values
[7] = S. cerevisiae deletion strains, locus YHR030C, strain SLT2, hits give low values
[8] = S. cerevisiae deletion strains, locus YHR087W, strain rtc3, hits give low values
[9] = S. cerevisiae deletion strains, locus YJL187C, strain SWE1, hits give low values
[10] = S. cerevisiae deletion strains, locus YJR043C, strain POL32, hits give low values
[11] = S. cerevisiae deletion strains, locus YJR075W, strain HOC1, hits give low values
[12] = S. cerevisiae deletion strains, locus YLR039C, strain RIC1, hits give low values
[13] = S. cerevisiae deletion strains, locus YLR058C, strain SHM2 (second series), hits give low values
[14] = S. cerevisiae deletion strains, locus YLR085C, strain ARP6, hits give low values
[15] = S. cerevisiae deletion strains, locus YLR262C, strain YPT6, hits give low values
[16] = S. cerevisiae deletion strains, locus YML094W, strain GIM5, hits give low values
[17] = S. cerevisiae deletion strains, locus YMR219W, strain ESC1, hits give low values
[18] = S. cerevisiae deletion strains, locus YMR263W, strain SAP30, hits give low values
[19] = S. cerevisiae deletion strains, locus YNL153C, strain GIM3, hits give low values
[20] = S. cerevisiae deletion strains, locus YNL298W, strain CLA4 (second series), hits give low values
[21] = S. cerevisiae deletion strains, locus YNL322C, strain KRE1, hits give low values
[22] = S. cerevisiae deletion strains, locus YNR030W, strain Alg12, hits give low values
[23] = S. cerevisiae deletion strains, locus YOL006C, strain TOP1, hits give low values
[24] = S. cerevisiae deletion strains, locus YPL055C, strain LGE1, hits give low values
[25] = S. cerevisiae deletion strains, locus YPL241C, strain CIN2, hits give low values
[26] = S. cerevisiae deletion strains, locus YPR135W, strain CTF4, hits give low values

Measured: normalized growth

COc1ccc(CCNC(=S)Nc2cccc(C(F)(F)F)c2)cc1OC
inactive: [1] 0.997 | [2] 0.995 | [3] 0.999 | [4] 0.957 | [5] 1.02 | [6] 0.971 | [7] 0.9 | [8] 1.03 | [9] 1.01 | [10] 0.968 | [11] 0.981 | [12] 0.837 | [13] 1.01 | [14] 0.962 | [15] 0.831 | [16] 0.968 | [17] 1 | [18] 0.981 | S. cerevisiae deletion strains, locus YNL128W, strain TEP1, hits give low values 0.987 | [19] 0.969 | [20] 1 | [21] 0.996 | [22] 1 | [23] 0.964 | [24] 1 | [25] 0.969 | [26] 0.895 | S. cerevisiae strains, strain wild type, hits give low values 0.982

FC(F)(F)c1cccc(NNC(=S)Nc2ccccc2)c1
active: [7] 0.754 | S. cerevisiae deletion strains, locus YLR113W, strain HOG1, hits give low values 0.764 | S. cerevisiae deletion strains, locus YPL256C, strain CLN2, hits give low values 0.848
inactive: S. cerevisiae deletion strains, locus YAR019C, strain CDC15, hits give low values 0.996 | S. cerevisiae deletion strains, locus YBL105C, strain PKC1, hits give low values 1 | S. cerevisiae deletion strains, locus YBR135W, strain CKS1, hits give low values 1 | S. cerevisiae deletion strains, locus YBR136W, strain MEC1, hits give low values 0.999 | S. cerevisiae deletion strains, locus YBR160W, strain CDC28, hits give low values 0.997 | S. cerevisiae deletion strains, locus YDL017W, strain CDC7, hits give low values 0.998 | S. cerevisiae deletion strains, locus YDL028C, strain MPS1, hits give low values 1 | [3] 0.994 | S. cerevisiae deletion strains, locus YDL108W, strain KIN28, hits give low values 1.01 | S. cerevisiae deletion strains, locus YDL132W, strain cdc53, hits give low values 0.99 | S. cerevisiae deletion strains, locus YDL214C, strain PRR2, hits give low values 0.951 | S. cerevisiae deletion strains, locus YDR052C, strain DBF4, hits give low values 0.998 | S. cerevisiae deletion strains, locus YDR054C, strain cdc34, hits give low values 0.989 | S. cerevisiae deletion strains, locus YDR226W, strain ADK1, hits give low values 0.999 | S. cerevisiae deletion strains, locus YDR477W, strain SNF1, hits give low values 0.882 | S. cerevisiae deletion strains, locus YER123W, strain YCK3, hits give low values 0.912 | S. cerevisiae deletion strains, locus YER133W, strain GLC7, hits give low values 0.975 | S. cerevisiae deletion strains, locus YFL009W, strain cdc4, hits give low values 1 | S. cerevisiae deletion strains, locus YFL029C, strain CAK1, hits give low values 1 | S. cerevisiae deletion strains, locus YFR003C, strain YPI1, hits give low values 1.01 | S. cerevisiae deletion strains, locus YFR019W, strain FAB1, hits give low values 0.974 | S. cerevisiae deletion strains, locus YFR028C, strain CDC14, hits give low values 1 | S. cerevisiae deletion strains, locus YGR040W, strain KSS1, hits give low values 0.897 | S. cerevisiae deletion strains, locus YGR052W, strain FMP48, hits give low values 0.957 | S. cerevisiae deletion strains, locus YGR092W, strain DBF2, hits give low values 0.807 | S. cerevisiae deletion strains, locus YHR079C, strain IRE1, hits give low values 0.848 | S. cerevisiae deletion strains, locus YHR082C, strain KSP1, hits give low values 0.876 | S. cerevisiae deletion strains, locus YHR205W, strain SCH9, hits give low values 0.877 | S. cerevisiae deletion strains, locus YIL147C, strain SLN1, hits give low values 0.998 | S. cerevisiae deletion strains, locus YJL095W, strain BCK1, hits give low values 0.856 | S. cerevisiae deletion strains, locus YJL128C, strain PBS2, hits give low values 0.986 | S. cerevisiae deletion strains, locus YJL157C, strain FAR1, hits give low values 0.945 | S. cerevisiae deletion strains, locus YJR016C, strain ILV3, hits give low values 0.996 | S. cerevisiae deletion strains, locus YJR066W, strain TOR1 (second series), hits give low values 0.812 | S. cerevisiae deletion strains, locus YJR066W, strain TOR1, hits give low values 0.861 | S. cerevisiae deletion strains, locus YKL048C, strain ELM1, hits give low values 0.948 | S. cerevisiae deletion strains, locus YKL067W, strain YNK1, hits give low values 0.937 | S. cerevisiae deletion strains, locus YKL101W, strain HSL1, hits give low values 0.907 | S. cerevisiae deletion strains, locus YKL193C, strain SDS22, hits give low values 1 | S. cerevisiae deletion strains, locus YKL203C, strain TOR2, hits give low values 0.968 | S. cerevisiae deletion strains, locus YLR133W, strain CKI1, hits give low values 0.946 | S. cerevisiae deletion strains, locus YLR403W, strain SFP1, hits give low values 0.929 | S. cerevisiae deletion strains, locus YML070W, strain DAK1, hits give low values 0.947 | S. cerevisiae deletion strains, locus YMR001C, strain CDC5, hits give low values 1.01 | S. cerevisiae deletion strains, locus YMR205C, strain PFK2 (second series), hits give low values 0.971 | S. cerevisiae deletion strains, locus YMR277W, strain FCP1, hits give low values 0.994 | S. cerevisiae deletion strains, locus YNL006W, strain LST8, hits give low values 1 | S. cerevisiae deletion strains, locus YNL020C, strain ARK1, hits give low values 0.925 | S. cerevisiae deletion strains, locus YNL161W, strain CBK1, hits give low values 0.997 | S. cerevisiae deletion strains, locus YNL183C, strain NPR1, hits give low values 0.874 | S. cerevisiae deletion strains, locus YNL207W, strain RIO2, hits give low values 0.998 | S. cerevisiae deletion strains, locus YNL222W, strain SSU72, hits give low values 0.999 | S. cerevisiae deletion strains, locus YNL307C, strain MCK1 (second series), hits give low values 0.825 | S. cerevisiae deletion strains, locus YOL078W, strain AVO1, hits give low values 0.995 | S. cerevisiae deletion strains, locus YOL136C, strain PFK27, hits give low values 0.938 | S. cerevisiae deletion strains, locus YOR061W, strain CKA2, hits give low values 0.856 | S. cerevisiae deletion strains, locus YOR119C, strain RIO1, hits give low values 0.993 | S. cerevisiae deletion strains, locus YOR231W, strain MKK1, hits give low values 0.882 | S. cerevisiae deletion strains, locus YOR329C, strain SCD5, hits give low values 0.996 | S. cerevisiae deletion strains, locus YPL031C, strain PHO85, hits give low values 0.894 | S. cerevisiae deletion strains, locus YPL153C, strain RAD53, hits give low values 0.919 | S. cerevisiae deletion strains, locus YPL204W, strain HRR25, hits give low values 0.89 | S. cerevisiae deletion strains, locus YPL209C, strain IPL1, hits give low values 0.997 | S. cerevisiae deletion strains, locus YPR025C, strain CCL1, hits give low values 1 | S. cerevisiae deletion strains, locus YPR106W, strain ISR1, hits give low values 1.01 | S. cerevisiae deletion strains, locus YPR111W, strain DBF20, hits give low values 1 | S. cerevisiae deletion strains, strain NNK1, hits give low values 0.995 | S. cerevisiae deletion strains, strain TSCII, hits give low values 1

CC(C)(C)C(=O)NC(=S)Nc1cccc(C(F)(F)F)c1
active: [1] 0.925 | S. cerevisiae deletion strains, locus YDL134C, strain PPH21, hits give low values 0.804 | [7] 0.527 | [12] 0.401 | [14] 0.397 | [15] 0.474 | [16] 0.846 | [20] 0.676 | [22] 0.722 | [23] 0.238 | [24] 0.785 | [25] 0.755 | [26] 0.569
inactive: [2] 0.989 | [3] 0.984 | [4] 0.91 | [5] 0.944 | [6] 0.959 | S. cerevisiae deletion strains, locus YGR229C, strain SMI1, hits give low values 0.959 | [8] 0.99 | [9] 0.987 | [10] 0.957 | [11] 0.977 | [13] 0.966 | [17] 0.978 | [18] 0.953 | [19] 0.955 | [21] 0.984
